# Experimental data published in PubChem BioAssay (NCATS).
# “And” between values parts separate entries of the source, which are not always exact repeats. Identical values can stand only once. Unmarked numbers belong to inactive results. Results filed as inconclusive are left out. Where a call stands in place of a potency, no number is given. The source made the active and inactive calls. Unless noted, calls come from the whole dose curve; as a rule, active = well fitted curve in the direction sought with a large enough effect; inconclusive = small, poorly fitted or top-dose-only effect, or another doubt; inactive = no such curve, though single readings can be large; an effect the other way counts as inactive or inconclusive. Bridge positions count the residues as written; N and C are the ends. Square brackets hold non-standard residues; d marks the D form. Peptide text beside a SMILES is read from it. * marks the point of attachment. Octanoyl(6-Me) = CCC(C)CCCCC(=O)*; Dab = NCC[CH](N)C(=O)O
# Experiments:
# [1] = S16 Schwann cell viability assay (CellTiter-Glo assay) (AID 624031); note: nearly all actives have a fitted effect of over 70% in size; note: potency is the fitted concentration of half-maximal effect
# Procedure, shortened: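 Native S16 rat Schwann cells, 500-750 cells/well in DMEM with 10% FBS, dosed with compound after overnight culture and incubated 24h at 37 degree Celsius/5% CO2. Viability by CellTiter-Glo luminescence; % activity normalized to no-cell wells and DMSO-treated cells.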
# [2] = system: CP194; assay: qHTS profiling for inhibitors of Plasmodium falciparum proliferation (AID 504749); note: nearly all actives have a fitted effect of over 60% in size; note: potency is the fitted concentration of half-maximal effect; conditions: P. falciparum in erythrocytes, SYBR Green DNA, 72 h; series mostly up to 28.7 µM
# Procedure, shortened: (§1)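 Each compound contacts P. falciparum-infected red blood cells for 72 h at 37 C; lysis buffer (Tris, EDTA, saponin, Triton X, SYBR Green I) is added and fluorescence measured next morning; values normalized to controls.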
# [3] = system: CP201; assay: as above; conditions: P. falciparum in erythrocytes, SYBR Green DNA, 72 h; series mostly up to 28.7 µM
# Procedure, shortened: as §1
# [4] = system: CP250; assay: as above; conditions: P. falciparum in erythrocytes, SYBR Green DNA, 72 h; series mostly up to 28.7 µM
# Procedure, shortened: as §1
# [5] = system: P93_24; assay: as above; conditions: P. falciparum in erythrocytes, SYBR Green DNA, 72 h; series mostly up to 28.7 µM
# Procedure, shortened: as §1
# [6] = target: Cytochrome P450 3A4 (Homo sapiens) (UniProt P08684); assay: qHTS Assay for Activators of Cytochrome P450 3A4 (AID 885); note: nearly all actives have a fitted effect of over 65% in size
# Procedure, shortened: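 Using 20nM recombinant human CYP3A4 in potassium phosphate (200mM), substrate Luciferin-PPXE at 25uM, luminescent luciferin detection followed a 60-min RT NADPH reaction; data scaled to 57 uM ketoconazole.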
# [7] = Confirmation and Secondary Assay for Modulators of Hemoglobin Beta Chain Splicing at IVS2 654 locus (AID 910);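 note: HeLa cells stably carrying EGFP split by mutant beta-globin IVS2-654 intron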;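 note: potency is the fitted concentration of half-maximal effect; potency of activators that raise GFP signal by restoring correct splicing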
# Procedure, shortened: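 HeLa cells stably expressing EGFP interrupted by β-globin IVS2-654 intron, seeded overnight in Opti-MEM/2% FCS, then treated 2 days at 37 °C. Restored splicing read as total peak GFP intensity per well by laser scanning cytometry (488 nm excitation, 500–520 nm emission); 500 nM antisense PNA as control.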
# [8] = Confirmation and Secondary Assay for Modulators of Hemoglobin Beta Chain Splicing at IVS2 705 locus (AID 930);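 note: GFP fluorescence per well restored by corrected splicing of the IVS2-705 intron in EGFP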; note: potency is the fitted concentration of half-maximal effect;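 for activation: HeLa cells stably expressing the EGFP-705 splicing reporter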
# Procedure, shortened: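 HeLa cells stably carrying EGFP interrupted by mutant beta-globin intron 2 (IVS2-705) treated 2 days at 37C with compound; 500 nM antisense PNA as control. Correct splicing read as total peak GFP intensity per well by laser-scanning cytometry.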
# [9] = system: PC26; assay: qHTS profiling for inhibitors of Plasmodium falciparum proliferation (AID 504749); note: nearly all actives have a fitted effect of over 60% in size; note: potency is the fitted concentration of half-maximal effect; conditions: P. falciparum in erythrocytes, SYBR Green DNA, 72 h; series mostly up to 28.7 µM
# Procedure, shortened: as §1
# [10] = target: ATP-dependent 6-phosphofructokinase (Trypanosoma brucei brucei) (UniProt O15648); assay: qHTS Assay to Find Inhibitors of T. brucei phosphofructokinase: hit validation (AID 492961);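 note: luminescence reports ADP formed as PFK phosphorylates fructose-6-phosphate with ATP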
# Procedure, shortened: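 Inhibition of parasite PFK is measured as reduced ADP formation, quantified via luciferase after ATP depletion. Assay used 0.1 mM ATP, 0.5 mM F6P, 1.25 nM enzyme, 45 min incubation.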
# [11] = target: Cytochrome P450 1A2 (Homo sapiens) (UniProt P05177); assay: p450-cyp1a2 (AID 410; calls by dose curve; note: potency is the fitted concentration of half-maximal effect)
# Procedure, shortened: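 Luminescent demethylation readout: Luciferin-ME (100uM, equal to Km) turned over by 20nM CYP1A2 for 60 min at room temperature after NADPH regeneration addition, following 10 min compound preincubation. Normalization used 57 uM furafylline as full inhibition.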
# [12] = target: Glucocorticoid receptor (Homo sapiens) (UniProt P04150); assay: GR-EFC Redistribution (AID 451; calls by dose curve; note: potency is the fitted concentration of half-maximal effect); conditions: CHO-K1 GR-EFC translocation, beta-gal luminescence, 2 h
# Procedure, shortened: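 CHO-K1 cells expressing nuclear EA and GR-ED fragments of b-gal; compounds titrated up to 46 uM final, 2 h at 37 C. GR nuclear translocation read as complemented b-gal luminescence after 1 h RT detection.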
# [13] = target: Androgen receptor (Homo sapiens) (UniProt P10275); assay: qHTS assay for small molecule agonists of androgen receptor signaling (AID 588515; active = well fitted curve in the direction sought with a large enough effect in the signal ratio, with a control signal flat; the % refers to the signal ratio); conditions: AR-UAS-bla HEK293, beta-lactamase ratio, agonist 16 h; active compounds read high
# Procedure, shortened: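 Stimulation of an AR-responsive β-lactamase reporter in GripTite HEK293 cells was measured after 16 h compound exposure at 37 °C, via CCF4 fluorescence after 2 h RT. EC50 from Hill fits, normalized to R1881 at 30 nM.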
# [14] = target: Androgen receptor (Homo sapiens) (UniProt P10275); assay: qHTS assay for small molecule antagonists of androgen receptor signaling (AID 588516; active = well fitted curve in the direction sought with a large enough effect in the signal ratio, with a control signal flat, not every such curve was filed as active; the % refers to the signal ratio)
# Procedure, shortened: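 AR-UAS-bla-GripTite HEK 293 cells (2000/well, 5 h at 37 C) received compound titrations, then R1881 at 10 nM final; after 16 h at 37 C, CCF4 dye 2 h RT, beta-lactamase fluorescence read; IC50 from Hill fits.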
# [15] = AP1 Signaling Pathway (AID 357; active = well fitted curve in either direction with a large enough effect, not every such curve was filed as active); conditions: ME-180 (cervical carcinoma) AP-1-bla reporter, EGF-induced, beta-lactamase ratio, 5 h; at 7.69 µM (top of the series) unless noted
# Procedure, shortened: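 AP-1-bla ME-180 cells with beta-lactamase reporter under AP-1 response element, stimulated with EC50 EGF; compounds titrated, 5 hours at 37 degrees Celsius. CCF4 read at 460/530 nm ratio; positive and negative modulators judged by AC50.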
# [16] = NFAT Signaling Pathway (AID 444; active = well fitted curve in either direction with a large enough effect, not every such curve was filed as active;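 note: carbachol stimulus at about its EC50 of 1 µM final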); conditions: Jurkat NFAT-bla M1, carbachol, beta-lactamase ratio, 5 h; at 7.69 µM (top of the series) unless noted
# Procedure, shortened: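 Jurkat cells with NFAT-driven β-lactamase reporter and co-expressed M1 receptor, stimulated with carbachol (final 1 uM, ~EC50), compound titration, 5 h at 37 °C. CCF4 loaded 1 h at RT; 460/530 nm ratio gave %activity and AC50.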
# [17] = Stat Signaling Pathway (AID 446; active = well fitted curve in either direction with a large enough effect, not every such curve was filed as active;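 note: ME-180 cervical cancer cells given 40 pM IL-6 alongside compound; SIE-controlled beta-lactamase reporter measured as 460/530 nm FRET emission ratio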)
# Procedure, shortened: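 Overnight-plated ME-180 cells bearing a STAT Inducible Element beta-lactamase reporter; 5 h co-exposure to compound and 40 pM IL-6; values normalized to 300 pM IL-6 and 125 nM JAK inhibitor controls.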
# Chain of Cytochrome P450 3A4 (Homo sapiens) (P08684 whole entry, looked up): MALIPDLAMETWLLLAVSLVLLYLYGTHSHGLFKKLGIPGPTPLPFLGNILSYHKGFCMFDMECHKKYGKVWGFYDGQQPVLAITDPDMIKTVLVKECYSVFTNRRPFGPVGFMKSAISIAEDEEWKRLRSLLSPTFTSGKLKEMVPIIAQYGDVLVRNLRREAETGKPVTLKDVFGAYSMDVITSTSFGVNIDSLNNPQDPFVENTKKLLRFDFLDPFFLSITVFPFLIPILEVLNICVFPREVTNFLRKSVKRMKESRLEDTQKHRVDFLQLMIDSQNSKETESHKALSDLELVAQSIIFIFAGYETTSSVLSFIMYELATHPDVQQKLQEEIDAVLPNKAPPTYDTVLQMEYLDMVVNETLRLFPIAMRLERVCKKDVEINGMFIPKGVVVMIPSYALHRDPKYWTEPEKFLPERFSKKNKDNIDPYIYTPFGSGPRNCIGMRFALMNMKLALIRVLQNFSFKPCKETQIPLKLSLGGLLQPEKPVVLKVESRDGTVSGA
# Chain of ATP-dependent 6-phosphofructokinase (Trypanosoma brucei brucei) (O15648 whole entry, looked up): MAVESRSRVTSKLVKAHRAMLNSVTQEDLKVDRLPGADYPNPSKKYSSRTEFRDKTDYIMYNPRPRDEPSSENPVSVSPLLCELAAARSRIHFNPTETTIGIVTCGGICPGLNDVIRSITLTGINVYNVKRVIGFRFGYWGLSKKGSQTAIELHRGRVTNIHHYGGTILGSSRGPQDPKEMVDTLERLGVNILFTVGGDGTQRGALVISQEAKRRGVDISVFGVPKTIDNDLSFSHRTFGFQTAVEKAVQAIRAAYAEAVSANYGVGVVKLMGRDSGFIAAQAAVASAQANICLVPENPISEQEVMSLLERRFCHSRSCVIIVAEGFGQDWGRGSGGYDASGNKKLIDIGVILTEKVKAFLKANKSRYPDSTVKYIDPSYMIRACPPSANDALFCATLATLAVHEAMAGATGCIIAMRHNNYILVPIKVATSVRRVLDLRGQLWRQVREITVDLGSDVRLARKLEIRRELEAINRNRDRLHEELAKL
# Chain of Androgen receptor (Homo sapiens) (P10275 whole entry, looked up): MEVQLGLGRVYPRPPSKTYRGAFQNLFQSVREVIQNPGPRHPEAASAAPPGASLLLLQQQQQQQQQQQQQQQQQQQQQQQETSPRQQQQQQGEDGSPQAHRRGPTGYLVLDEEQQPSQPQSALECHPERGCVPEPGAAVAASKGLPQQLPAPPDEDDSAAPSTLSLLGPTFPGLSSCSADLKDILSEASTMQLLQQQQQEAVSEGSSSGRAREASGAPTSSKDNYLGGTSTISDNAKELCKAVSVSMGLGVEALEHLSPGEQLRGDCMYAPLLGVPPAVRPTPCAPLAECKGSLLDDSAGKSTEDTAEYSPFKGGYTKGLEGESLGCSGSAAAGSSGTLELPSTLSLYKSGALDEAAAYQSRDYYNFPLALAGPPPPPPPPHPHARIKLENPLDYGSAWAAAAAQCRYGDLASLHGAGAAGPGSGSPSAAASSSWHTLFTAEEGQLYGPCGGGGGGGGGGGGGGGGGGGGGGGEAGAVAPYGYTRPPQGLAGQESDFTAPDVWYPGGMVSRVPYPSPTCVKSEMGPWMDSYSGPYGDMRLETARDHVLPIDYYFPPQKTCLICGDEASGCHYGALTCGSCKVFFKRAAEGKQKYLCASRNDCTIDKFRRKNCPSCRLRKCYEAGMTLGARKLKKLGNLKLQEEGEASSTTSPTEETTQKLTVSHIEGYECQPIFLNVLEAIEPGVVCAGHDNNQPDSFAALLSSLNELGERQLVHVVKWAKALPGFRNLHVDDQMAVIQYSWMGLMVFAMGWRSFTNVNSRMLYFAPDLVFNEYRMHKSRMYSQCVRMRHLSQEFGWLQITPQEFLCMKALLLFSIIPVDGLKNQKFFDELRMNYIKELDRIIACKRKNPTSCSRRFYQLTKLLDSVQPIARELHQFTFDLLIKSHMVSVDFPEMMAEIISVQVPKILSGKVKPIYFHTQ
# Chain of Glucocorticoid receptor (Homo sapiens) (P04150 whole entry, looked up, the tested form may be a part): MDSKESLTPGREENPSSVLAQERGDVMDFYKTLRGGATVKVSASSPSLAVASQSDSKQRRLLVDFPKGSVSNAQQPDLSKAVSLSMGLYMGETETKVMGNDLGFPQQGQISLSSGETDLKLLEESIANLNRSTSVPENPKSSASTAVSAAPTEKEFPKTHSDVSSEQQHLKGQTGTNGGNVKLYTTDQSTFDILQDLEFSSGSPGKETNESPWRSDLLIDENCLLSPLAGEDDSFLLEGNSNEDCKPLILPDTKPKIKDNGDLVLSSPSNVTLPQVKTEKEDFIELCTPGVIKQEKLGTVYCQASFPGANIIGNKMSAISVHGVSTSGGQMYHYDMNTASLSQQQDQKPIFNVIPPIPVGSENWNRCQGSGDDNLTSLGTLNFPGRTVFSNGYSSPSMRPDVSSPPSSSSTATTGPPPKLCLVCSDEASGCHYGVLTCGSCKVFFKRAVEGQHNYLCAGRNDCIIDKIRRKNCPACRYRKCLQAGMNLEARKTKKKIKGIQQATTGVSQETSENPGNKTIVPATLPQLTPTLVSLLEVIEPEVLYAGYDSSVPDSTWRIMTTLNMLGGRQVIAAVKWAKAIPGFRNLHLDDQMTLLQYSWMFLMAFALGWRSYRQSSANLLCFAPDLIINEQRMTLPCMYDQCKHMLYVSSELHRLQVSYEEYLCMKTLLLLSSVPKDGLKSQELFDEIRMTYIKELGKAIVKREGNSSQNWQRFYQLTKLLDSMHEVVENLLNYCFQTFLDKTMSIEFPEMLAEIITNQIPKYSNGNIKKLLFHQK
# Chain of Cytochrome P450 1A2 (Homo sapiens) (P05177 whole entry, looked up): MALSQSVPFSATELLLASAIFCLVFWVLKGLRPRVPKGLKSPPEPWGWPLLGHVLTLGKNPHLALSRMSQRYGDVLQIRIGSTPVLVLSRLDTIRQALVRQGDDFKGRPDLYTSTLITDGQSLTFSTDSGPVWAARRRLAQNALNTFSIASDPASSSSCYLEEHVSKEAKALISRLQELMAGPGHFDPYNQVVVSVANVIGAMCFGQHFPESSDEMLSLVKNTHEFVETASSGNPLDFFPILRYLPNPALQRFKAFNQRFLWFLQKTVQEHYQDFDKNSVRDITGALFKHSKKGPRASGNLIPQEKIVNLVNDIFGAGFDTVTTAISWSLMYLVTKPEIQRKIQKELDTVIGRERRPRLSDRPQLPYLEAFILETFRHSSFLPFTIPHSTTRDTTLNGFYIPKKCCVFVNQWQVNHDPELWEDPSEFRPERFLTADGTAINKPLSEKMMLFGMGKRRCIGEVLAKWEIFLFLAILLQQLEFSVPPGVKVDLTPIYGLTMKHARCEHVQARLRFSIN
structure (smiles),measurement,setting,value
CCN1/C(=C/C=C/C=C/c2sc3ccccc3[n+]2CC)Sc2ccccc21,Potency,[1],7.21 µM (active)
same,Potency,[2],6.75 µM (active)
same,Potency,[3],12 µM (active)
same,Potency,[4],3.98 µM (active)
same,Potency,[5],3.55 µM (active)
COc1cc(/C=C/C(=O)N2CCC=CC2=O)cc(OC)c1OC,outcome,[6],inactive
same,Potency,[7],inactive
same,Potency,[8],inactive
Nc1nc(-c2ccc(Cl)c(Cl)c2)c(-c2ccncc2)s1,outcome,[6],inactive
CCCCCCCCCCCCC[N+](C)(C)Cc1ccccc1,Potency,[7],inactive
same,Potency,[8],inactive
CCC(C)CCCCC(=O)NC(CCN)C(=O)NC(C(=O)NC(CCN)C(=O)NC1CCNC(=O)C(C(C)O)NC(=O)C(CCN)NC(=O)C(CCN)NC(=O)C(CC(C)C)NC(=O)C(Cc2ccccc2)NC(=O)C(CCN)NC1=O)C(C)O (configuration not stated) ({Octanoyl(6-Me)}-[Dab]T[Dab][Dab][Dab]FL[Dab][Dab]T; lactam 4-C; configuration not given here),Potency,[7],inactive
same,Potency,[8],inactive
same,Potency,[2],inactive
same,Potency,[3],inactive
same,Potency,[4],inactive
same,Potency,[9],inactive
CO/N=C(/C(=O)N[C@@H]1C(=O)N2C(C(=O)O)=CCS[C@H]12)c1csc(N)n1,Potency,[1],inactive
same,Potency,[2],inactive
same,Potency,[3],inactive
same,Potency,[4],inactive
same,Potency,[5],inactive
same,Potency,[9],inactive
CO[C@@H]1[C@@H](OC2OC(C)C(OC3CC(C)(O)C(OC(=O)CC(C)C)C(C)O3)C(N(C)C)C2O)[C@@H](CC=O)C[C@@H](C)C(=O)/C=C\C2O[C@H]2C[C@@H](C)OC(=O)C[C@H]1OC(C)=O (some centres not stated),outcome,[10],inactive
same,Potency,[1],inactive
same,Potency,[4],10 µM (active)
same,Potency,[5],8.91 µM (active)
CC(C)CN(C[C@@H](OP(=O)(O)O)[C@H](Cc1ccccc1)NC(=O)O[C@@H]1CCOC1)S(=O)(=O)c1ccc(N)cc1,outcome,[10],inactive
same,Potency,[1],inactive
same,Potency,[2],inactive
same,Potency,[3],inactive
same,Potency,[4],inactive
same,Potency,[5],inactive
same,Potency,[9],inactive
CC(=O)O[C@@]12CO[C@@H]1C[C@H](O)[C@@]1(C)C(=O)[C@H](O)C3=C(C)[C@@H](OC(=O)C(O)[C@@H](NC(=O)OC(C)(C)C)c4ccccc4)C[C@@](O)([C@@H](OC(=O)c4ccccc4)[C@H]21)C3(C)C (some centres not stated),outcome,[10],inactive
same,Potency,[2],0.0675 µM (active)
same,Potency,[5],0.0562 µM (active)
same,Potency,[9],0.0379 µM (active)
CCC(=O)O[C@@H](OP(=O)(CCCCc1ccccc1)CC(=O)N1C[C@H](C2CCCCC2)C[C@H]1C(=O)O)C(C)C (some centres not stated),outcome,[10],inactive
same,Potency,[1],inactive
same,Potency,[2],inactive
same,Potency,[3],inactive
same,Potency,[4],inactive
same,Potency,[9],inactive
CC1(C)S[C@@H]2[C@H](NC(=O)COc3ccccc3)C(=O)N2[C@H]1C(=O)O,outcome,[10],inactive
same,Potency,[2],inactive
same,Potency,[3],inactive
same,Potency,[4],inactive
same,Potency,[5],inactive
same,Potency,[9],inactive
CC1CCC(C(C)C)C(OC(=O)c2ccccc2O)C1 (configuration not stated),outcome,[10],inactive
same,Potency,[1],inactive
same,Potency,[2],inactive
same,Potency,[3],inactive
same,Potency,[4],inactive
same,Potency,[5],inactive
same,Potency,[9],inactive
CC(C)(CO)C(O)C(=O)NCCCC(=O)O (configuration not stated),Potency,[1],inactive
Cc1cc(CC(C)CC(C)(C)C)n(O)c(=O)c1 (configuration not stated),outcome,[10],inactive
same,Potency,[2],4.26 µM (active)
same,Potency,[3],4.78 µM (active)
same,Potency,[4],1.12 µM (active)
same,Potency,[5],2.24 µM (active)
same,Potency,[9],3.79 µM (active)
O=c1cc(-c2cccc(O)c2)oc2c(O)c(O)ccc12,Potency,[11],0.1 µM (active)
same,Potency,[12],> 46 µM
same,outcome,[6],inactive
O=C(O)c1ccccc1C(c1ccc(O)cc1)c1ccc(O)cc1,activation,[13],7.12% and 7.97%
same,outcome,[14],inactive
Nc1nc(Cl)nc2c1ncn2C1CC(O)C(CO)O1 (configuration not stated),Potency,[2],inactive
same,Potency,[3],inactive
same,Potency,[9],inactive
COc1ccc2nc(N)sc2c1,outcome,[6],inactive
same,activation,[13],3.27% and 6.72%
same,outcome,[14],inactive
C=Cc1ccccc1Cl,activation,[13],-2.34%
same,outcome,[14],inactive
NC1=NC(S)C2N=CN=C2N1 (configuration not stated),Potency,[7],2 µM (active)
same,Potency,[8],5.01 µM (active)
same,outcome,[10],inactive
same,Potency,[2],inactive
same,Potency,[3],inactive
same,Potency,[4],inactive
same,Potency,[5],inactive
same,Potency,[9],inactive
O=NCc1ccc([N+](=O)[O-])o1,outcome,[10],inactive
same,Potency,[1],inactive
same,Potency,[2],inactive
same,Potency,[3],inactive
O=C1c2ccccc2C(=O)C1c1ccc2ccccc2n1,"activity change, negative = inhibition",[15],13% [at 17.2 µM]
same,"activity change, negative = inhibition",[16],21.8% [at 17.2 µM]
same,outcome,[17],inactive
same,outcome,[6],inactive
CCCCC(CC)CN (configuration not stated),activation,[13],5.31% and -4.67%
same,outcome,[14],inactive
CCO,activation,[13],30.9%
same,outcome,[14],inactive
